# Calls of active or inactive are those of the source. The calls were made as follows: active = hit-call score of the fitted dose curve at least 0.9, where 1 is the maximum; inactive = score below 0.9.
# Read-out: urokinase plasminogen activator (uPA), PLAU (gene 5328)
# Assay: BSK_KF3CT_uPA: BioMAP Diversity Plus: KF3CT Assay for urokinase plasminogen activator (uPA) Biomarker Activity (AID 2283075)
# Details: primary human keratinocytes with fibroblasts; actives raise or lower the signal
# How it was run: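 ELISA read-out of uPA 24 h after dosing human skin keratinocytes co-cultured with foreskin fibroblasts. Signal change fitted both ways relative to DMSO; sulforhodamine B on parallel cultures marks overt cytotoxicity.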
Structure (SMILES),outcome,AC50
O=C(O)C(Cl)(Cl)Cl,inactive,–
Oc1cccc2cccnc12,–,2.74 µM (active)
CC(=O)OC(c1ccccc1)C(Cl)(Cl)Cl (stereo unspecified),inactive,–
C[C@]12CCC(=O)C[C@@H]1CC[C@@H]1[C@@H]2CC[C@]2(C)[C@@H](O)CC[C@@H]12,inactive,–
COP(=S)(OC)Oc1ccc(Sc2ccc(OP(=S)(OC)OC)cc2)cc1,inactive,–
C(=NC1CCCCC1)=NC1CCCCC1,–,28.8 µM (active)
COc1cc(OC)nc(NC(=O)NS(=O)(=O)c2ncccc2C(=O)N(C)C)n1,inactive,–
CC12CC1(C)C(=O)N(c1cc(Cl)cc(Cl)c1)C2=O (stereo unspecified),inactive,–
COC(=O)c1sccc1S(=O)(=O)NC(=O)Nc1nc(C)nc(OC)n1,inactive,–
C=C(C)C(=O)[O][Sn]([CH2]CCC)([CH2]CCC)[CH2]CCC,–,0.148 µM (active)
CC(C)(C)c1cc(O)ccc1O,–,31.3 µM (active)
CC(C)(c1ccccc1)c1ccc(O)c(C(C)(C)c2ccccc2)c1,–,2.85 µM (active)
CCCCCCCCc1ccc(O)cc1,–,31.6 µM (active)
O=C(Nc1ccc2[nH]ccc2c1)c1cc2cc(F)ccc2n1Cc1cccc(F)c1,–,8.64 µM (active)
O=C(OC1CCCCC1)c1ccccc1C(=O)OC1CCCCC1,inactive,–
C=CC(=O)OCCCCCC(C)C,inactive,–
CC(C)(C)CC(C)(C)c1ccc(O)cc1,–,9.6 µM (active)
CCNc1nc(NC(C)(C)C)nc(SC)n1,inactive,–
CC(=O)[O][Hg][c]1ccccc1,–,0.625 µM (active)
Nc1cccc2ccccc12,inactive,–
ClCC(Cl)CCl,inactive,–

# Reference: PubChem BioAssay (EPA / NIEHS)
